In PubChem BioAssay AID758 (NMMLSC, 2007):
The campaign covered roughly 190,000 compounds. About 110 (0.058%) were called active. About 2% were inconclusive and are not listed.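 How the source made its calls: active means fluorescent GTP binding to Rab7 beads changed by at least 20 points from the 100% baseline, either direction, mostly lower; inconclusive means compound itself probably fluorescent, or too few beads counted; inactive means the rest.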 Many of the other results were omitted from the sample, so actives are more common in it than they were.

Each compound was assayed on Rab7 GTPase wild type (dog), Bodipy-FL-GTP binding (assay: modulators of GTP binding to Rab7, primary screen, biochemical, wildtype, multiplex bead flow cytometry (AID 758;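 further: median green fluorescence of bound Bodipy-FL-GTP per Rab7 bead population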)). Settings: GST-Rab7 beads, fluorescent GTP binding, at 10 µM, actives lie on both sides, untreated = 100%, excess cold GTP = 0%.

| Compound | GTP binding activity (percent of control) |
| --- | --- |
| CC(C)CC(CC(C)C)=NNC(=O)c1ccc(CSc2nncn2C)cc1 | 104% (inactive) |
| O=C(CS(=O)(=O)c1ccccc1)Nc1ccc(S(=O)(=O)Nc2ccccn2)cc1 | 107% (inactive) |
| O=C(CO/N=C/c1ccccc1OC(F)F)NC1CCCC1 | 103% (inactive) |
| CN(CC(=O)Nc1ccccc1F)CC(=O)Nc1ccccc1Br | 105% (inactive) |
| CNC(=O)COC(=O)c1cc(-c2ccc(OC)cc2)nc2ccccc12 | 88% (inactive) |
| CCOC(=O)C1(CCOc2ccccc2)CCN(C(=O)c2cncs2)CC1 | 93% (inactive) |
| CC(Nc1nc(N2CCN(CCO)CC2)nc2ccccc12)c1ccccc1 (stereo unspecified) | 98% (inactive) |
| NNC(=O)C1CC(O)CN1S(=O)(=O)c1ccc(Cl)cc1 (stereo unspecified) | 96% (inactive) |
| CCc1ccc(/C=C2\SC(N3CCOCC3)=NC2=O)cc1 | 94% (inactive) |
| O=[N+]([O-])c1cc(S(=O)(=O)CCCN2CCOCC2)ccc1F | 95% (inactive) |
| CN1CCN(S(=O)(=O)c2cccc(C(=O)O)c2)CC1 | 98% (inactive) |
| CCOCCCNCc1cc(Br)ccc1OCC | 95% (inactive) |
| COC(=O)C(=Nc1ccccc1)/C(C(=O)C(=O)N(C)c1ccccc1)=C(\O)c1ccc(Cl)cc1 | 96% (inactive) |
| Clc1cccc(-c2nc(NCC3CCCO3)c3ccccc3n2)c1 (stereo unspecified) | 96% (inactive) |
| O=C(NCc1ccncc1)NC12CC3CC(CC(C3)C1)C2 | 104% (inactive) |
| C/C(CC(=O)Nc1cccc(C(F)(F)F)c1)=N\NC(=O)C(=O)NCC(C)C | 96% (inactive) |
| COC(=O)c1ccc(NCC(=O)N2CCCCCC2)cc1 | 106% (inactive) |
| OCC1(Cc2ccccc2C(F)(F)F)CCN(Cc2cccc3cnccc23)CC1 | 96% (inactive) |
| CSc1ncccc1C(=O)NC1CCCCCC1 | 100% (inactive) |
| Cc1ccc(NC(=S)NC(=O)c2ccc(-c3ccccc3)cc2)c(C)c1 | 100% (inactive) |
| C=CCn1nc(-c2ccccc2)c2c(C)onc2c1=O | 100% (inactive) |
| CC(C)CNC(=O)C(=O)NCc1ccccc1 | 93% (inactive) |

| Compound | GTP binding activity (percent of control) |
| --- | --- |
| NS(=O)(=O)c1cccc(NC(=O)CN2CCCc3ccccc32)c1 | 93% (inactive) |
| CC(C)(C)c1cnnn1-c1ccc([N+](=O)[O-])cc1 | 94% (inactive) |
| O=C(NC(Cc1c[nH]c2ccccc12)C(=O)O)/C(=C/c1ccco1)NC(=O)c1ccccc1 (stereo unspecified) | 98% (inactive) |
| O=C(NNC1=C(C(=O)C(F)(F)F)CCC1)c1ccncc1 | 106% (inactive) |
| CCc1nc2ccccc2c(C(=O)OC2CCCCC2=O)c1C (stereo unspecified) | 99% (inactive) |
| COc1ccc2c(c1)CCC/C2=N\OC(=O)c1ccccc1F | 105% (inactive) |
| COc1ccc(NS(=O)(=O)c2cc(NC(=O)CC(=O)c3ccc([N+](=O)[O-])cc3)ccc2C)cc1 | 106% (inactive) |
| O=C(Cc1ccccc1Cl)N1CCN(c2ccccn2)CC1 | 98% (inactive) |
| Cc1ccc(NC(=O)Cn2c(=O)n(CCC(=O)NC3CCN(Cc4ccccc4)CC3)c(=O)c3ccccc32)cc1 | 102% (inactive) |
| NS(=O)(=O)c1cccc(NC(=O)COC(=O)/C=C/c2ccco2)c1 | 94% (inactive) |
| Cc1ccc(C(=O)N/C(=C\c2cccs2)C(=O)NCCc2ccccn2)cc1C | 106% (inactive) |
| CCCN(CCC)CCCNC(=O)CNC(=O)c1nn(-c2ccc(OC)cc2)c(=O)c2ccccc12 | 95% (inactive) |
| O=C(Nc1cccnc1)c1cccc(S(=O)(=O)N2CCCC2)c1 | 94% (inactive) |
| O=C(O/N=C(/c1ccccc1)c1ccncc1)c1ccccc1[N+](=O)[O-] | 95% (inactive) |
| CC(C)(C)C(=O)NCCCNc1ccc([N+](=O)[O-])cc1 | 94% (inactive) |
| CCc1c(SCCC(=O)O)nc2ccccc2c1C | 99% (inactive) |
| CCOC(=O)CCCNC(=O)COC(=O)/C=C/c1ccc2c(c1)OCO2 | 90% (inactive) |
| OCCC1CN(Cc2cnc(-c3ccccc3)s2)CCN1CCc1ccccc1 (stereo unspecified) | 106% (inactive) |
| N#Cc1c(NC(=O)C2CC(Cl)=CCC2C(=O)O)sc2c1CCCCC2 (stereo unspecified) | 94% (inactive) |
| CN(CCc1cnn(C)c1)Cc1cn(C)nc1-c1ccccc1F | 100% (inactive) |
| CCn1c(SCc2ccccc2)nc2c(c1=O)SCC2 | 94% (inactive) |
| O=C(C1CCCO1)N(c1ccc(F)cc1)C1C=CS(=O)(=O)C1 (stereo unspecified) | 103% (inactive) |

| Compound | GTP binding activity (percent of control) |
| --- | --- |
| Cc1ccccc1NC(=O)c1nn(-c2ccc(F)c(F)c2)ccc1=O | 95% (inactive) |
| CSc1cccc(NC(=S)N(Cc2ccccc2)Cc2ccccn2)c1 | 104% (inactive) |
| O=C(N/N=C/c1ccc(OCC2COCCO2)cc1)c1ccc(Br)cc1 (stereo unspecified) | 108% (inactive) |
| C=CCN(Cc1nc(-c2cc(OC)c3c(c2)OCO3)oc1C)C1CCS(=O)(=O)C1 (stereo unspecified) | 92% (inactive) |
| CC(=O)c1cccc(NC(=O)[C@@H](NC(N)=O)C(C)C)c1 | 96% (inactive) |
| Cc1ccc(C(=O)NCC(=O)O)s1 | 95% (inactive) |
| CC(=O)NC(=S)NNC(=O)c1ccc(Br)cc1 | 108% (inactive) |
| N#Cc1c(-c2ccc(F)cc2)nc(-c2ccccc2)[nH]c1=O | 93% (inactive) |
| O=C(O)CCCCOn1ccnc1 | 97% (inactive) |
| CC(=O)c1c(C)[nH]c(C(=O)OCC(=O)NCCC(C)C)c1C | 95% (inactive) |
| CCN(CC)CCCSc1nc2ccccc2s1 | 104% (inactive) |
| COc1cc(OC)cc(-c2nnc(SCC(=O)Nc3ccc(C(=O)O)cc3)s2)c1 | 93% (inactive) |
| CC(C)N1CCC(N2CCN(Cc3cccnc3)CC2CCO)CC1 (stereo unspecified) | 104% (inactive) |
| CCN(CCn1cccn1)Cc1cn[nH]c1-c1ccc(OC)cc1F | 97% (inactive) |
| OCCNCc1cccc(OCc2ccccc2Cl)c1 | 97% (inactive) |
| COc1ccc2cc(CCl)c(Cl)nc2c1 | 91% (inactive) |
| Cc1ccc(/C=N/NC(=O)Cn2ccc(C(F)(F)F)n2)o1 | 105% (inactive) |
| Cc1cccc(Oc2c([N+](=O)[O-])c(=O)n(C)c3ccccc23)c1 | 100% (inactive) |
| COc1ccc(-c2nc(CN3CCN(c4ncccn4)CC3)c(C)o2)cc1C | 95% (inactive) |
| Cc1ccc(C(=O)Cn2cccn2)cc1 | 106% (inactive) |
| Cc1ccc(NC(=O)CNCc2ccccn2)cc1S(=O)(=O)N(C)C | 101% (inactive) |
| CC(OC(=O)c1ccccc1OCc1ccc(Cl)cc1)C(N)=O (stereo unspecified) | 102% (inactive) |
